Screening data from PubChem.
Pf growth 48h = P. falciparum growth inhibition at 48 hours (one generation) | P. falciparum luciferase growth in erythrocytes, 48 h | Potency, µM (doses to about 28.7 µM), for inactives: at the highest dose activity change, negative = inhibition, actives largely listed as inhibitors | actives 5.9% (n = 310,000) | AID 504832; note: potency is the fitted concentration of half-maximal effect; % is set by controls: 0 for no effect and ±100 for the full control effect
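Parasite viability was followed by luminescence of a genomically integrated firefly luciferase. Cultures held 0.1% parasitemia at 2% hematocrit (final), incubated under 5% CO2 at 37 C.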
Pf growth 96h = P. falciparum growth inhibition at 96 hour, primary screen for plastid delayed-death inhibitors; actives 6.9% (n = 320,000); Potency, µM (highest dose often 28.7 µM), for the others: top-dose activity change, negative = inhibition, most hits filed as inhibitors; P. falciparum luciferase reporter growth, 96 h; note: potency is the fitted concentration of half-maximal effect; % is set by controls: 0 for no effect and ±100 for the full control effect
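Erythrocytes infected with luciferase-expressing P. falciparum were dispensed at 2% hematocrit and 0.05% parasitemia (final), then incubated with compounds 96 hours at 37 C in 5% CO2. Luminescence after detection reagent addition reported growth.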
HCMV inh = human cytomegalovirus inhibition. HFF cells, HCMV-luciferase reporter, 72 h; hits give low values. activity change, negative = inhibition, % at 57.5 µM. actives 4.5% (n = 410,000); in the data active = activity change below about -60%; inconclusive = no clear call, values can overlap the other calls; inactive = above about -39%; note: % is set by controls: 0 for no effect and ±100 for the full control effect
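Human foreskin fibroblasts infected with luciferase-reporter HCMV at MOI 1 PFU/cell, compounds at two doses. Luciferase measured 72 h post infection; normalized to buffer-only basal and Salinomycin (10uM) controls.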
CHX counter = counter-screen for Shiga toxin inhibitors: cycloheximide protein synthesis inhibition | cell reporter, cycloheximide protein synthesis inhibition counterscreen | max response, % | actives 12% (n = 300,000); in the data active = max response mostly above about 13%, no sharp cut-off; inactive = mostly below about 14%; note: read at 38.3 µM for the half of the compounds with a filed dose; 0% is about no effect
Shiga inhibitor = Shiga toxin inhibition. Vero cells, Shiga toxin protein synthesis inhibition reporter. inhibition, % at 38.7 µM. actives 9.2% (n = 290,000); in the data active = inhibition mostly above about 28%, no sharp cut-off; inactive = mostly below about 43%; note: 0% is about no effect
HCV inhibitor = inhibitors of hepatitis C virus infection. actives 3.4% (n = 340,000). Huh7.5.1 HCVcc-Cre infection, luciferase reporter, 44 h. Potency, µM (series often up to 41.8 µM), for inactives: at the highest dose activity change, negative = inhibition, actives largely listed as inhibitors; note: potency is the fitted concentration of half-maximal effect; % is set by controls: 0 for no effect and ±100 for the full control effect
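After 44 h co-culture of compound, cells and HCVcc-Cre (~0.5 moi), substrate is added for 15 min at room temperature and luciferase measured over 15 sec. Cells were seeded at 1,000/well and pre-cultured 4 h.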
Active calls of the source: *; ? = inconclusive; nt = not tested or not shown; [ ] = another dose, or the depositor's remark. Compounds with a hit are over-represented: about 21% of the library has one in this group of screens. Unless noted, calls come from the whole dose curve; as a rule, active = well fitted inhibition curve with a large enough effect; inconclusive = small, poorly fitted or top-dose-only effect, or another doubt; inactive = no such curve, though single readings can be large or run the other way.

SMILES	Pf growth 48h	Pf growth 96h	HCMV inh	CHX counter	Shiga inhibitor	HCV inhibitor
CCOC(=O)C1CCN(c2cc(=O)n(C3CCCCC3)c(=O)[nH]2)CC1	2.9µM*	53%	1	1	-2	1%
C[C@@H]1C[C@H]2OC(=O)C3(CO3)[C@H]2[C@H](O)[C@]2(C)C(=O)C3OC3[C@@H]12 (stereo partly specified)	12µM*	?	nt	21*	40*	nt
O=C(Cn1nc(-c2ccccc2Cl)ccc1=O)Nc1ccc(Br)cc1	2%	?	-23	10	-5	9%
O=C(COc1ccc(Cl)cc1Cl)N1CCCCCC1	nt	53%	-12	28	22	-7%
CCc1ccc(-c2n[nH]nc2C2=CC(=O)C[C@H](c3ccc(F)cc3)C2)cc1	nt	nt	-21	nt	nt	nt
CCOC(=O)c1c(C)[nH]c(C(=O)N/N=C/c2ccc(Br)cc2)c1C	-5%	?	-77*	2	15	?
CC1CCC2C(=O)N(c3ccc(Cc4ccncc4)cc3)C(=O)C2C1 (stereo unspecified)	32%	?	-75*	0	-12	?
Cc1cc(NC(=O)c2nn(C)c(C)c2Br)no1	171%	191%	?	45*	81*	3%
CC(C)(C)c1ccc(NC(=O)C(=O)C2C(=O)Nc3ccccc32)cc1 (stereo unspecified)	-5%	-1%	28	32*	49*	1%
CCCCCCC1(C)NC(c2ccc3c(c2)OCO3)=CC(c2cc(Br)ccc2O)N1 (stereo unspecified)	nt	nt	nt	32	41	nt
COc1ccccc1/C=C1/SC(=S)N(C(C)C(=O)NC2C=CS(=O)(=O)C2)C1=O (stereo unspecified)	?	?	?	19*	20	8%
CCOC(=O)c1cnc(-n2nc(C)cc2C)nc1NNc1cc(-c2ccccc2)nc(C)n1	?	?	nt	-3	-5	-23%
O=C(O)c1cccc2c1C(=O)c1cccc3snc-2c13	22%	19%	-33	0	-3	10%
CN(CCCC(=O)Nc1ccccc1F)S(=O)(=O)c1ccc(F)cc1	0%	2%	-61*	-5	2	31%
CC(NC(=O)c1ccco1)C(c1cccs1)N1CCN(c2ccccc2F)CC1 (stereo unspecified)	?	nt	8	7	47	?
O=C(N/N=C/c1ccc[nH]1)c1ccc(COc2cccc3cccnc23)cc1	10µM*	?	-97*	34*	39	0.79µM*
CSc1ccc(C2=CC(=O)C[C@H](c3ccc(Cl)cc3)C2)cc1	?	-4%	49	nt	nt	6%
COc1ccc(N2CCN(C(=S)Nc3ccc(F)cc3)CC2)cc1	29%	15µM*	-20	-3	nt	12%
COc1ccccc1CCc1nnc(CCC(=O)N(C)Cc2ccncc2C)o1	-12%	19%	?	-1	8	8%
Cc1cccc(/C=N/NC(=O)c2ccc(F)cc2)n1	?	32%	-31	20*	40*	16%
Cc1c(C(=O)NCc2ccccn2)oc2ccc(S(=O)(=O)N3CCC4(CC3)OCCO4)cc12	13µM*	?	17	7	15	2%
Cc1ccc2c(CC(=O)Nc3ccc(S(=O)(=O)N4CCC(C)CC4)cc3)coc2c1	nt	nt	7	nt	nt	nt
CC(C)(C)NC(=O)C1c2ccccc2OCC(=O)N1CCc1ccccc1 (stereo unspecified)	nt	nt	27	nt	nt	nt
Cc1cccc(C)c1NC(=O)CNC(=O)c1ccc2c(c1)NC(=O)CS2	nt	nt	-6	nt	nt	11%
CCOc1ccc(NC(=O)COc2cccc3c2CCN(Cc2cccnc2)C3=O)cc1	12µM*	?	-15	0	-16	nt
SMILES	Pf growth 48h	Pf growth 96h	HCMV inh	CHX counter	Shiga inhibitor	HCV inhibitor
COc1ccccc1NC(=O)Nc1cccc(NC(C)=O)c1	-2%	0%	-14	1	1	-12%
Cc1ccc(NC(=O)CSc2nc3c(oc4ccccc43)c(=O)n2-c2ccc(F)cc2)c(C)c1	nt	nt	6	nt	nt	nt
COc1ccc(-c2n(CC(=O)OC3CC(C)CCC3C(C)C)c3ccccc3[n+]2C)cc1 (stereo unspecified)	19%	30%	17	-7	10	11µM*
CC1CCCC(C)N1C(=C(Cl)Cl)C(=C1SCCS1)[N+](=O)[O-] (stereo unspecified)	-29%	?	-69*	8	22	?
c1ccc(Nc2nc(Nc3ccccc3)nc(N3CCNCC3)n2)cc1	?	9.3µM*	29	-1	-8	-26%
CC(=O)c1ccc(NC(=S)NC(=O)/C=C/c2ccc(F)cc2)cc1	1%	?	nt	20*	26	7%
COc1cc2c(cc1OC)[C@@H](NC(=O)CCC1CCCCC1)[C@H](O)C2	nt	nt	0	nt	nt	?
CC(NC(=O)c1ccco1)C(c1cccs1)N1CCN(c2ccc(F)cc2)CC1 (stereo unspecified)	7.4µM*	nt	?	1	-3	10µM*
Cc1ccc(NC(=O)C2CC(=O)N(c3ccc(OC(C)C)cc3)C2)cc1 (stereo unspecified)	nt	nt	-21	nt	nt	nt
CCOC(=O)C1=C(C)Nc2sc(C(=O)c3ccc(OC)cc3)c(N)c2C1c1ccc(C(=O)OC)cc1 (stereo unspecified)	7.4µM*	5.9µM*	-26	-2	26	?
CC(=O)Nc1ccc(CNc2nc(NC(C)C)nc3cc(-c4ccccc4)sc23)cc1	nt	nt	-98*	nt	nt	nt
Cc1c(CC(=O)NCCc2ccccc2F)c(=O)oc2cc(O)c(Cl)cc12	nt	nt	-16	nt	nt	nt
COc1cccc2cc(/C(=N/O)c3ccc(Br)cc3)oc12	-9%	-10%	-66*	5	-10	-29%
COc1ccc(/C=C/C(=O)c2c(O)c(OC)c3occc3c2OC)cc1	?	22%	9	15*	20	?
CN(CCCNC(=O)c1ccc(CS(=O)c2ccc(Br)cc2)o1)Cc1ccccc1 (stereo unspecified)	-20%	?	-12	-8	-7	-2%
COc1cc2c(cc1OC)CN(C(=O)CN1CCN(S(=O)(=O)c3ccccc3)CC1)CC2	?	13µM*	-23	-12	-5	7%
O=C(COC(=O)c1cccnc1)Nc1cccc(Cl)c1	-16%	4.7µM*	37	2	-7	-8%
CCOC(=O)c1scc(-c2ccc(C)cc2)c1S(=O)(=O)Nc1cc(Cl)ccc1OC	nt	nt	-22	nt	nt	nt
COc1ccc(-c2ccc(-c3noc(-c4ccccc4)n3)c(OC)n2)cc1	13%	0%[5.75 µM]	-2	1	-4	-3%
Cc1cc(=O)n2nc(N3CCC(C(=O)NCc4cccc(Br)c4)CC3)sc2n1	?	?	-20	5	-11	-6%
Cc1nn(-c2nc3ccccc3s2)c(N)c1-c1ccccc1	167%	nt	88	72*	91*	?
